# Measurements published in PubChem BioAssay.
# The source made the active and inactive calls. Unless noted, how the calls were made is not given here.
# Tests used:
# [1] = anti-His antibody binders, primary screen, artefact control for SMM control protein annotation, biochemical, small-molecule microarray, 635 nm fluorescence (AID 1128); conditions: anti-His Alexa647 antibody binding, higher = more signal;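 further: score merges feature fluorescence with signal-to-noise for each printed compound spot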
# [2] = tested on: Human papillomavirus type 1a E7 protein (residues 1-88); assay: HPV1a E7 small-molecule binders, primary screen, biochemical, small-molecule microarray, residues 1-88, 635 nm (AID 1129); conditions: small-molecule microarray binding, fluorescence 635 nm; higher = more signal
# [3] = target: Focal adhesion kinase 1 (Homo sapiens) (UniProt Q05397); assay: small-molecule microarray binders of FAK, primary screen, biochemical, 635/667 nm fluorescence, BSA, DTT (AID 1130); conditions: PTK2 binding, 635 nm fluorescence, higher = more signal;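 further: composite of spot emission at 667 nm and signal to noise over triplicate slides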
# [4] = tested on: Fibrinogen (Alexa647-labelled); assay: fibrinogen binders on compound microarrays, profiling panel, artefact control for SMM control-protein annotation, biochemical, small-molecule microarray, 635/667 nm fluorescence (AID 1131); conditions: fibrinogen-A647 binding fluorescence, higher = more signal;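 further: z-score merges 667 nm fluorescence with per-spot signal-to-noise over triplicate slides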
# [5] = target: Follistatin (Homo sapiens) (UniProt P19883); assay: follistatin binders on small-molecule microarrays, primary screen, biochemical, small-molecule microarray, 635/667 nm fluorescence (AID 1132); conditions: FST binding, 635 nm fluorescence, higher = more signal
# [6] = target: Fibroblast growth factor 2 (Homo sapiens) (UniProt P09038); assay: FGF2 binders on small-molecule microarrays, primary screen, biochemical, small-molecule microarray, 635/667 nm fluorescence (AID 1133); conditions: small-molecule microarray binding, FGF2, fluorescence 635/667; higher = more signal
# [7] = mitochondrial membrane potential change in A549 cells, profiling panel, cell-based, JC-1 fluorescence, basal, 24 h, 100 nL (AID 1138); conditions: higher = more signal;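 further: A549 lung adenocarcinoma cells under basal conditions with no added stimulus; test concentration not given here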
# Lefty1 = Lefty1 binders on small-molecule microarrays, primary screen, biochemical, small-molecule microarray, 635/667 nm fluorescence (AID 1139); conditions: small-molecule microarray binding, fluorescence 635/667; higher = more signal
# [8] = tested on: wheat germ agglutinin (Triticum aestivum), Alexa647-labelled; assay: wheat germ agglutinin binders on compound microarrays, profiling panel, artefact control for SMM control-protein annotation, biochemical, small-molecule microarray, 635/667 nm fluorescence (AID 1140); conditions: WGA-A647 binding, 635 nm fluorescence, higher = more signal;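 further: score merges 667 nm feature emission with signal to noise over triplicate slides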
# [9] = target: Luciferin 4-monooxygenase (Photinus pyralis) (UniProt P08659); assay: firefly luciferase enzyme inhibitors, primary screen, biochemical, luminescence, purified enzyme, 2006 set (AID 1141); conditions: SteadyGlo luminescence, 30 min, higher = more signal, called active from +8 up or from −8 down;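 further: cell-free assay with purified firefly luciferase at 100 ng per well in PBS; test concentration not given here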
# [10] = tested on: Wnt5a (protein binding on small-molecule microarray); assay: Wnt5a binders on small-molecule microarray, primary screen, biophysical, 635/667 nm fluorescence (AID 1142); conditions: 635 nm fluorescence, higher = more signal;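 further: fluorescence read at 667 nm with signal to noise per printed feature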
# [11] = cell viability in Huh7 cells, primary screen, cytotoxicity control for HCV replication inhibitor project, CellTiter-Glo luminescence, basal, 48 h (AID 1143); conditions: Huh7 HCV replicon, higher = more signal, called active from +8 up or from −8 down;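 further: Huh7 hepatoma cells carrying a hepatitis C replication reporter with no stimulus; test concentration not given here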
# [12] = P. aeruginosa biofilm formation inhibitors, primary screen, PAO1 strain, BacTiter-Glo luminescence, LB-PBS (AID 1144); conditions: 12 h, higher = more signal
# [13] = CREB reporter modulators without forskolin, primary screen, cell-based, PC12, CRE-LacZ reporter, unstimulated (AID 1145); conditions: no forskolin, luminescence, 4.5 h, higher = more signal, called active from +8 up or from −8 down
# [14] = CREB reporter modulators under forskolin, primary screen, cell-based, PC12, CRE-LacZ reporter, forskolin-stimulated (AID 1146); conditions: luminescence, 4.5 h, higher = more signal, called active from +8 up or from −8 down;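 further: PC12 cells with 6xCRE LacZ reporter stimulated by forskolin 10 µM; beta-galactosidase reporter signal reflecting CREB driven transcription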
# [15] = target: Streptavidin (Streptomyces avidinii) (UniProt P22629); assay: streptavidin binders on small-molecule microarray, primary screen, artefact control for SMM compound annotation, biophysical, 635/667 nm fluorescence (AID 1147); conditions: streptavidin binding, higher = more signal;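 further: signal reflects streptavidin binding to arrayed compounds as a control protein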
# [16] = small-molecule binders of probe aInhba, primary screen, biochemical, small-molecule microarray, 635/667 nm fluorescence (AID 1148); conditions: higher = more signal;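 further: score merges 667nm spot fluorescence with signal-to-noise for antibody binding to printed compounds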
# Torsin-1A (Homo sapiens) [17] = target: Torsin-1A (Homo sapiens) (UniProt O14656); assay: torsin A binders from cell lysate, primary screen, small-molecule microarray, wild-type, 635/667 nm (AID 1149); conditions: COS7 hTOR1A-WT lysate, 635 nm fluorescence, higher = more signal
# Torsin-1A (Homo sapiens) [18] = target: Torsin-1A (Homo sapiens) (UniProt O14656); assay: small-molecule binders of mutant TOR1A in lysate, primary screen, cell lysate, small-molecule microarray, COS7 lysate, 635/667 nm fluorescence (AID 1150); conditions: COS7 hTOR1A mutant lysate, 635 nm fluorescence, higher = more signal;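 further: score pools 667 nm emission and signal to noise measuring lysate protein binding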
# [19] = tested on: Sonic hedgehog protein (Shh); assay: small-molecule binders of Shh protein, primary screen, biochemical, small-molecule microarray, 635/667 nm fluorescence (AID 1151); conditions: small-molecule microarray binding, 635 nm fluorescence; higher = more signal;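 further: Shh protein binding to compounds spotted on small-molecule microarray slides; score combines spot fluorescence intensity with signal-to-noise across triplicate slides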
# Chain of Torsin-1A (Homo sapiens) (O14656 whole entry, looked up): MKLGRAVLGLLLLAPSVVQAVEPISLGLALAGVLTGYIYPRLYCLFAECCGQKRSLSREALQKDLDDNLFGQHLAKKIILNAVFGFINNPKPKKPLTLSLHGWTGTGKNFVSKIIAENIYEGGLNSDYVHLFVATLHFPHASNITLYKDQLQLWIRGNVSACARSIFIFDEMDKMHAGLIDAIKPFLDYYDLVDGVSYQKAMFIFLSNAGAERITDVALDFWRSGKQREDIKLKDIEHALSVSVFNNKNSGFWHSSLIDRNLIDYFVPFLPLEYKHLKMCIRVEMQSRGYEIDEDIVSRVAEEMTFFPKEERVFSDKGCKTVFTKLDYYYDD
# Chain of Luciferin 4-monooxygenase (Photinus pyralis) (P08659 whole entry, looked up): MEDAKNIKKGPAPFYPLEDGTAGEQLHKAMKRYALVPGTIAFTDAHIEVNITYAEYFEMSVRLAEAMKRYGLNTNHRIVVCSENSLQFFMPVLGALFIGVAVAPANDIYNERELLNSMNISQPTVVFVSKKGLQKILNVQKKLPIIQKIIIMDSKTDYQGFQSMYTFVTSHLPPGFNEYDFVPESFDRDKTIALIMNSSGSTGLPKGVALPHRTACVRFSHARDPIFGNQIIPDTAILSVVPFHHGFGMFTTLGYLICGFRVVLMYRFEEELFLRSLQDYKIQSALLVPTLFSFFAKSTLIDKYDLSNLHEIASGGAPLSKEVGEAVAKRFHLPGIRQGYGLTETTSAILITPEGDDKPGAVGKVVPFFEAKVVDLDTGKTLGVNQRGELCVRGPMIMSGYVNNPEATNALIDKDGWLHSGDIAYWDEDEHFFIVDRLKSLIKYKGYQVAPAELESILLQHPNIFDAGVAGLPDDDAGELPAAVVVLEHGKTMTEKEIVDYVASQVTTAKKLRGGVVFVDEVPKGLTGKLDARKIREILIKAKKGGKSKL
# Chain of Streptavidin (Streptomyces avidinii) (P22629 whole entry, looked up): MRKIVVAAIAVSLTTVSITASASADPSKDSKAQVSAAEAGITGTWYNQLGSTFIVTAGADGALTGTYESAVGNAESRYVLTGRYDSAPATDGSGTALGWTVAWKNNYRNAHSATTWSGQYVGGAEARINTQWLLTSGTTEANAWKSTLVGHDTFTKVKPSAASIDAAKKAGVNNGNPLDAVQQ
# Chain of Focal adhesion kinase 1 (Homo sapiens) (Q05397 whole entry, looked up): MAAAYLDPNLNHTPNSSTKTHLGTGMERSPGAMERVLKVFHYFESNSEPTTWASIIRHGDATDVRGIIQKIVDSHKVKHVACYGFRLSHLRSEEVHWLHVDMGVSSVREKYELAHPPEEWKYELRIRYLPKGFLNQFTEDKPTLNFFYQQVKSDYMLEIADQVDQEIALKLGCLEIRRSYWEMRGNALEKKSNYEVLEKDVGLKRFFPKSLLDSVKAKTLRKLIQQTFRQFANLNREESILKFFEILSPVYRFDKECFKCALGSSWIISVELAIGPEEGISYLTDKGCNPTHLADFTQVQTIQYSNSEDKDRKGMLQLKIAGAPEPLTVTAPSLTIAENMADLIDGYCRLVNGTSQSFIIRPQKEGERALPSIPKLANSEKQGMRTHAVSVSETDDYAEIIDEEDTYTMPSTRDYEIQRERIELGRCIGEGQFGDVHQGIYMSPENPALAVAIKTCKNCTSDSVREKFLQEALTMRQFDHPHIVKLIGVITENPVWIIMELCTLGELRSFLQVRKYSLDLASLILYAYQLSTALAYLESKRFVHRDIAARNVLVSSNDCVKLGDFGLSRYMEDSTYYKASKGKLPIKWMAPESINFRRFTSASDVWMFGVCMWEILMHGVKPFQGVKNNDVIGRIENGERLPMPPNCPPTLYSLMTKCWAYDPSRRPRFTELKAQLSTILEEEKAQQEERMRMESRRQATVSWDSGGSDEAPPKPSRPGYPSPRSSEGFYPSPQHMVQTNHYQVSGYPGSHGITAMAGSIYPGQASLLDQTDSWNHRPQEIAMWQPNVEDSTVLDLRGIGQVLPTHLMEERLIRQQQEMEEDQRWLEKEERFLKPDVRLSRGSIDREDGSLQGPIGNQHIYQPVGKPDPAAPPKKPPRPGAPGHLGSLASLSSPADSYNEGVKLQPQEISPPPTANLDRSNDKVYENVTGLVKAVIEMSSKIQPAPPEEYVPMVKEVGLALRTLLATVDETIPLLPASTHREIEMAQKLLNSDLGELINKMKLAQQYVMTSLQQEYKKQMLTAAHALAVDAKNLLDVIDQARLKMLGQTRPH
# Chain of Follistatin (Homo sapiens) (P19883 whole entry, looked up): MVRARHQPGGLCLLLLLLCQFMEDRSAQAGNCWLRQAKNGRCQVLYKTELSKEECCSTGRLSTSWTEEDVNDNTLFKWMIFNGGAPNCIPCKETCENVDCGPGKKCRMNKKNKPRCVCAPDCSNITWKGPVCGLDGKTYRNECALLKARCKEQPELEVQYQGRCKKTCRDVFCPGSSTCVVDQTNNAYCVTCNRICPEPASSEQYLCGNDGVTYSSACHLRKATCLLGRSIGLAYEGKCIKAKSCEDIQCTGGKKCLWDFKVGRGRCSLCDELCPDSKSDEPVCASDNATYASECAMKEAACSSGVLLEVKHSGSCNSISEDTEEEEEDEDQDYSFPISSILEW
# Chain of Fibroblast growth factor 2 (Homo sapiens) (P09038 whole entry, looked up): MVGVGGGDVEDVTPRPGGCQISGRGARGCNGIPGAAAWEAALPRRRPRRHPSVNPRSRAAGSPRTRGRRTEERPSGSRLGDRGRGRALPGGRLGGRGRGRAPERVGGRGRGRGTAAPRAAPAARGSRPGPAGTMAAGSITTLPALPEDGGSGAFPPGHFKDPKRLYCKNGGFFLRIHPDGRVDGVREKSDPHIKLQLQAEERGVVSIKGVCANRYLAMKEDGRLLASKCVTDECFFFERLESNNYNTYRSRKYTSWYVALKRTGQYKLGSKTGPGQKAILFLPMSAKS
Compound,composite z-score [1],composite z-score [2],composite z-score [3],composite z-score [4],composite z-score [5],composite z-score [6],z-score [7],composite z-score (Lefty1),composite z-score [8],z-score [9],composite z-score [10],z-score [11],z-score [12],z-score [13],z-score [14],composite z-score [15],composite z-score [16],composite z-score (Torsin-1A (Homo sapiens) [17]),composite z-score (Torsin-1A (Homo sapiens) [18]),composite z-score [19]
COc1cc2c(cc1OC)CN(C(=O)[C@@H]1[C@H]3C(=O)O[C@H](c4ccccc4)[C@H](c4ccccc4)N3[C@H](c3ccc(O)cc3)[C@@]13C(=O)Nc1ccc(C#CCCO)cc13)CC2,0.388,0.989,0.584,0.876,1.11,1.24,-1.2,0.945,0.7,0.372 (inactive),0.527,0.082 (inactive),-0.403 (inactive),-0.878 (inactive),-0.231 (inactive),0.819,-0.0493,-0.0185,0.45,0.655
CCCCCCCCCCC(O)C1C=CC2C(=O)N(C)C(=O)C2N1Nc1cc(OC)c(OC)c(OC)c1 (stereo not given),0.255,0.242,0.55,-0.203,-0.763,-1.44,1.06,-0.946,0.458,-0.819 (inactive),-0.131,-2.56 (inactive),0.443 (inactive),0.819 (inactive),-0.212 (inactive),0.133,0.0086,-0.534,0.0777,-1.08
C=C(/C(=C/C[C@@H](OC(C)=O)c1ccc(CO)o1)c1cc(C(=O)OC)ccc1OC)C(C)C,1.54,0.659,0.571,0.0384,0.913,0.682,-0.237,0.564,0.427,-3.52 (inactive),0.201,-0.143 (inactive),-0.0434 (inactive),0.247 (inactive),2.78 (inactive),-0.446,0.148,0.431,0.549,1.07
COC(=O)[C@@]1(Cc2ccc(OC)cc2)[C@H]2c3cc(C(=O)N4CCCC4)n(Cc4ccc(OC(F)(F)F)cc4)c3C[C@H]2CN1C(=O)c1ccccc1,1.36,-0.376,-0.438,1,0.451,-0.702,0.691,-0.683,1.09,2.03 (inactive),0.622,-3.34 (inactive),0.488 (inactive),-0.565 (inactive),-0.239 (inactive),1.73,0.0925,-1.04,-0.89,-1.05
[N-]=[N+]=NCc1ccccc1C[C@]1(C(=O)N2CCOCC2)COC(c2ccc(OCCCO)cc2)=N1,2.22,1.19,0.168,0.695,0.234,-0.309,2.41,-0.346,1.01,-1.21 (inactive),0.0879,-3.07 (inactive),-0.983 (inactive),1.69 (inactive),-0.931 (inactive),1.6,0.0888,1.71,1.56,0.179
CC(C)CCC[C@@H](C)[C@H]1CC[C@@]2(C)C3=C(CC[C@]12C)[C@@]1(C)CC[C@H](OC(=O)c2ccccc2)C(C)(C)C1CC3 (stereo not given in full),0.226,0.29,-0.0586,0.816,0.438,0.288,0.442,0.591,0.134,-0.0355 (inactive),0.0964,-1.16 (inactive),-1.65 (inactive),0.581 (inactive),-0.653 (inactive),0.18,-0.178,0.316,0.171,0.364
C[C@@]12COC[C@]13C=C(Br)[C@H](C2)[C@@]1(CO1)C3=O,0.0359,-1.59,-0.306,-0.376,-0.222,-0.757,1.02,-0.0487,-0.388,0.198 (inactive),-0.329,0.603 (inactive),0.708 (inactive),0.769 (inactive),1.51 (inactive),-0.875,-0.0966,-1.76,-0.55,-0.3
C=CCNC(=O)[C@H]1[C@@H]2C(=O)O[C@@H](c3ccccc3)[C@@H](c3ccccc3)N2[C@@H](c2ccc(OCCO)cc2)[C@]12C(=O)N(C(=O)OCCOC)c1ccc(C#Cc3ccc(OC)cc3)cc12,1.25,1.15,0.0069,0.904,1.22,0.714,-1.59,0.544,0.719,-1.51 (inactive),0.209,-5.38 (inactive),0.054 (inactive),-1.43 (inactive),-0.857 (inactive),0.51,0.152,0.563,0.86,1.72
C=CCC(OC(C)=O)[C@@H]1[C@@H](N(Cc2cccc3ccccc23)C(=O)c2cccc3ccccc23)c2cc(OCCCO)ccc2N1C(=O)c1ccc2ccccc2c1 (stereo not given in full),0.279,0.18,-0.0836,0.0439,1.14,0.061,-0.348,0.11,-0.223,1.48 (inactive),-0.23,-2.35 (inactive),0.311 (inactive),-1.1 (inactive),1.03 (inactive),-0.0629,-0.0288,0.0265,-0.252,0.49
Cc1cccc([C@H]2C[C@H]3C(Br)=C[C@@H]2C(=O)[C@]32CO2)c1,-0.255,-1.61,-0.181,-0.145,0.243,0.291,0.518,0.154,-0.278,-0.425 (inactive),-0.258,-0.687 (inactive),0.185 (inactive),0.854 (inactive),2.63 (inactive),-0.221,-0.239,0.397,-1.21,-0.198
